Values joined by “and” are separate entries in the source; they are usually repeats but may differ in a detail not shown here. Equal values may be shown once.

Ribosomal protein S6 kinase alpha-5 (Homo sapiens), sequence (O75582 whole entry, looked up): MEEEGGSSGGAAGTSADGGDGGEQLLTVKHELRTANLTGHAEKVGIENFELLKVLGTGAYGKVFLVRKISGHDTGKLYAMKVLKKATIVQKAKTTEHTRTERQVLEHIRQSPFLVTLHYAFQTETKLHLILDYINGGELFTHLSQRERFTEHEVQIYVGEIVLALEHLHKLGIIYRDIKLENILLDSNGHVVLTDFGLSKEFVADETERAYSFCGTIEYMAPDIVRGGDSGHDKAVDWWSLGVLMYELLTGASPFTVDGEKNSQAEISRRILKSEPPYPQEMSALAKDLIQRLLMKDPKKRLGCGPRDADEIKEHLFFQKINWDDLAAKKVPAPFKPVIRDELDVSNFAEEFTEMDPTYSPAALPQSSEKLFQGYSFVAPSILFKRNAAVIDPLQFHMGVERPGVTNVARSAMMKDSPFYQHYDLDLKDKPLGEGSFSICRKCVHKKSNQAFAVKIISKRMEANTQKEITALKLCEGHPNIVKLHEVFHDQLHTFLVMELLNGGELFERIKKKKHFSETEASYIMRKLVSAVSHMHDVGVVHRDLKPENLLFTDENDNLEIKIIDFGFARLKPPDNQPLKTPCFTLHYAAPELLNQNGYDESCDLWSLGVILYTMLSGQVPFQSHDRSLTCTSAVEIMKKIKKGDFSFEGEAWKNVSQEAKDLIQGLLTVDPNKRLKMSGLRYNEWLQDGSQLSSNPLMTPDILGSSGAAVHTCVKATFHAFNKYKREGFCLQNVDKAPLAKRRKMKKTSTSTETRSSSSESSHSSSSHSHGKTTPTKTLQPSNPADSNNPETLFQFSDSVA

For one experiment, the target named is Serine/threonine-protein kinase MRCK beta (Homo sapiens) (UniProt Q9Y5S2). Conditions: at 1 µM.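 Note: averaged inhibition values against MRCK beta, part of the GSK PKIS profiling dataset.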
Serine/threonine-protein kinase MRCK beta (Homo sapiens), sequence (Q9Y5S2 whole entry): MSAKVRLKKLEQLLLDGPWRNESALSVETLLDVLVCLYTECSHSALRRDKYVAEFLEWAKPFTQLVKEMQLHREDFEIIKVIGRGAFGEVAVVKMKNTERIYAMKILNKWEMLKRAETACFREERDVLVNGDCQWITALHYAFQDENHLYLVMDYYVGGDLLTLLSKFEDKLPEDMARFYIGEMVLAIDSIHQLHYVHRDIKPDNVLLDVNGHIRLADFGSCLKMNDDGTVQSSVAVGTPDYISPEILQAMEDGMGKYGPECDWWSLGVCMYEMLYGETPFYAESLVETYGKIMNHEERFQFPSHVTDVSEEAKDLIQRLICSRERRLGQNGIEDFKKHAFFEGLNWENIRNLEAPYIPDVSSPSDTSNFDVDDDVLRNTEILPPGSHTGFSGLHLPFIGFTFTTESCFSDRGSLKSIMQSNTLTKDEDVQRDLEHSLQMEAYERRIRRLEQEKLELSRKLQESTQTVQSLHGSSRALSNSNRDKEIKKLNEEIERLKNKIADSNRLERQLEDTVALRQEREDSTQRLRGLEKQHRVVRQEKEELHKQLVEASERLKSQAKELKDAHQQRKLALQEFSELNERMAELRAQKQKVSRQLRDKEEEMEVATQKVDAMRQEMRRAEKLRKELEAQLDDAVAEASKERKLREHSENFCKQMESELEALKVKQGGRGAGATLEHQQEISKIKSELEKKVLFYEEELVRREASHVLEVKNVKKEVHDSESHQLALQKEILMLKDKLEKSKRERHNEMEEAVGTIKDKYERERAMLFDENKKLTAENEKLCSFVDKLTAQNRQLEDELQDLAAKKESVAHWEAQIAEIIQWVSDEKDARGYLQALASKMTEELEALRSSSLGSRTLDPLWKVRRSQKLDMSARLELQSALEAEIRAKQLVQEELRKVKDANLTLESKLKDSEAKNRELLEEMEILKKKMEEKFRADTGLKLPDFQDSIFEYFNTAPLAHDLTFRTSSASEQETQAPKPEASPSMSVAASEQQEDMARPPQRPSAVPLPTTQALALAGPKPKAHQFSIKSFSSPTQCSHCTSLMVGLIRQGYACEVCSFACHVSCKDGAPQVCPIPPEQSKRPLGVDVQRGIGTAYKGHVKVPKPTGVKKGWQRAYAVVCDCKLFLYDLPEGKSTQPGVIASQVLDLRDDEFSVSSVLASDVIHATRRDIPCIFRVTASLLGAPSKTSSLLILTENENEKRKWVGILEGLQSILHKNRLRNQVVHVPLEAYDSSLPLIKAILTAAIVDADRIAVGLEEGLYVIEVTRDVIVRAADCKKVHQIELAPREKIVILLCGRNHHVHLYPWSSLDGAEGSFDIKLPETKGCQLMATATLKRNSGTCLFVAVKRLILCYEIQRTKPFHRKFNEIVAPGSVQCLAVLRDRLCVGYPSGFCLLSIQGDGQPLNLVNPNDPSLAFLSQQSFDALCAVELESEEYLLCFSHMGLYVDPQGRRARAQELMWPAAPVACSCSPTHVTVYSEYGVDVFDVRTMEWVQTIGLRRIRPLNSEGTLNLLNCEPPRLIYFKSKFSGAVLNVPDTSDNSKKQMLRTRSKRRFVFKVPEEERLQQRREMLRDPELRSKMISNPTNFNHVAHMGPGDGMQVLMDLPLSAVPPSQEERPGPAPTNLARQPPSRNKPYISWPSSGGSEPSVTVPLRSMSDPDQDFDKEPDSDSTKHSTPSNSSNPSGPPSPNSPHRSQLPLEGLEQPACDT
As a reminder, the inhibition is the relative decrease from the control value, in per cent. Consider `Nc1nonc1-c1nc2cnccc2n1C1CC1`, for which the inhibition is 41% and 42.7%.
On the same count and under the same terms, in the case of `NS(=O)(=O)c1cccc(N/C=C2\C(=O)Nc3ccccc32)c1` it was 2.14%.
Same read-out and setting: in the case of `CC1=C(C(=O)Nc2ccc3[nH]ncc3c2)C(c2ccc(F)cc2)N=C(c2ccc(C(F)(F)F)nc2)N1` (configuration not stated) it was 4.54%.
Same read-out and setting: in the case of `CNC(=O)c1cncc(/C=C/c2ccccc2C)c1` it was 0.83%.
In the case of `CN1CCC(C(=O)Nc2n[nH]c3nc(-c4ccc(O)cc4)c(Br)cc23)CC1`, the inhibition is 12.8% and 12.7%.
The same measure, in the same setting: in the case of `Cc1cc(O)cc(C)c1/C=C/c1cncc(C(N)=O)c1` it was 1.02%; in that of `CS(=O)(=O)Nc1ccc(-c2cc(-c3ccccc3)cc(C(N)=O)c2N)cc1`, 1.3%.
For the compound `CS(=O)(=O)CCNCc1ccc(-c2ccc3ncnc(Nc4ccc(OCc5ccccc5)cc4)c3c2)o1`, the inhibition worked out at 1.22%.
On the same count and under the same terms, then `CCOc1ccc2c(-c3ccnc(Nc4cc(OC)cc(C(F)(F)F)c4)n3)cnn2n1`, with 0.13%; and `Cc1cc(O)cc(C)c1/C=C/c1cncc(C(=O)OC(C)(C)C)c1`, with 2.65%.
On to `O=C1Nc2ccccc2/C1=C1\CCc2cc(O)ccc21`, for which the inhibition amounted to 1.65%.
With `CCS(=O)(=O)c1ccc(OC)c(Nc2ncc(-c3cccc(F)c3)o2)c1`, the inhibition amounted to 0.78%.
Still for that read-out and setting: in the case of `COc1cccc(Nc2nccc(-c3cnn4ncccc34)n2)c1` it was -1.51%.
Still for that read-out and setting: in the case of `Nc1ncnc2occ(-c3ccc(NC(=O)Nc4cc(C(F)(F)F)ccc4F)cc3)c12` it was 0.77% and -0.99%.
Still for that read-out and setting: in the case of `O=C(Nc1n[nH]c2nnc(-c3cccnc3)cc12)C1CC1` it was 0.7%; in that of `O=C(O[C@H]1CN[C@H](C#Cc2cc3ncnc(Nc4ccc5c(cnn5Cc5ccccc5)c4)c3s2)C1)N1CCOCC1`, -2.08%; in that of `COc1cc(N2CCN(C(C)C)CC2)ccc1Nc1nc(Nc2cccc3ncccc23)c2cc[nH]c2n1`, 4.14%.
As to `CS(=O)(=O)CCNCc1ccoc1-c1ccc2ncnc(Nc3ccc(OCc4ccccc4)cc3)c2c1`, the inhibition was -2.47%.
Same read-out and setting: then `CCN1CCC(C(=O)Nc2n[nH]c3nnc(-c4cccc(F)c4F)cc23)CC1`, with -0.36%; and `COc1ccc(-c2nn3ncccc3c2-c2ccnc(Nc3ccc(F)c(F)c3)n2)cc1`, with -0.11%.
Take `CCS(=O)(=O)c1ccc(OC)c(Nc2ncc(-c3cccc(C(C)=O)c3)o2)c1`: the inhibition was -0.03%.
On to `c1cnn2ncc(-c3ccnc(NCCCN4CCOCC4)n3)c2c1`, for which the inhibition worked out at 3.84%.
The same measure, in the same setting: then `CN(C)CCNC(=O)Nc1ccc(N(C)c2ccnc(Nc3ccc(CS(C)(=O)=O)cc3)n2)cc1`, with 2.25%; and `CCn1c(-c2nonc2N)nc2cncc(C(=O)NCCNC)c21`, with 66.7%; and `COc1cc(N2CCN(C(C)C)CC2)ccc1Nc1nc(Nc2cccc(F)c2C(=O)O)c2cc[nH]c2n1`, with 0.34%.
On to `COC(=O)Nc1nc2cc(Oc3ccc(NC(=O)Nc4ccccc4)cc3)ccc2[nH]1`, for which the inhibition came out at 0.05%.
As to `NC(=O)c1ccc2c(-c3ccnc(NCCCO)n3)c(-c3ccc(F)cc3)nn2c1`, the inhibition came to 2.28%.
On the same count and under the same terms, then `CS(=O)(=O)Nc1ccc(-c2ccc3c(NC(=O)C4CC4)n[nH]c3c2)cc1`, with 1.45%.
Consider `COC(=O)Nc1nc2ccc(Oc3ccc(NC(=O)Nc4cc(C(F)(F)F)ccc4F)cc3)cc2s1`, for which the inhibition amounted to 1.68%.
Same read-out and setting: then `COc1ccccc1-c1cc(/C=C2\C(=O)Nc3ncc(Br)cc32)cc(Br)c1O`, with -0.72%; and `Cc1nnc(-c2cccc(-c3ccc(C(=O)NCC4CC4)cc3)c2)o1`, with -0.8%.

A further experiment concerns the target Ribosomal protein S6 kinase alpha-5 (Homo sapiens) (UniProt O75582). The settings on record: at 0.1 µM.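 Note: mean inhibition of MSK1 reported, from a GSK PKIS inhibitor set screen.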
Regarding `Nc1nonc1-c1nc2cnccc2n1C1CC1`, the inhibition was 75.6% and 71.7%.
In the case of `NS(=O)(=O)c1cccc(N/C=C2\C(=O)Nc3ccccc32)c1`, the inhibition worked out at 10.2%.
For `CC1=C(C(=O)Nc2ccc3[nH]ncc3c2)C(c2ccc(F)cc2)N=C(c2ccc(C(F)(F)F)nc2)N1` (configuration not stated), the inhibition turned out to be 3.51%.
On the same count and under the same terms, then `CNC(=O)c1cncc(/C=C/c2ccccc2C)c1`, with 3.42%.
Same read-out and setting: in the case of `CN1CCC(C(=O)Nc2n[nH]c3nc(-c4ccc(O)cc4)c(Br)cc23)CC1` it was 1.62% and 0.25%; in that of `Cc1cc(O)cc(C)c1/C=C/c1cncc(C(N)=O)c1`, 1.68%; in that of `CS(=O)(=O)Nc1ccc(-c2cc(-c3ccccc3)cc(C(N)=O)c2N)cc1`, 3.96%.
Same read-out and setting: in the case of `CS(=O)(=O)CCNCc1ccc(-c2ccc3ncnc(Nc4ccc(OCc5ccccc5)cc4)c3c2)o1` it was 1.86%; in that of `CCOc1ccc2c(-c3ccnc(Nc4cc(OC)cc(C(F)(F)F)c4)n3)cnn2n1`, 1.4%.
With `Cc1cc(O)cc(C)c1/C=C/c1cncc(C(=O)OC(C)(C)C)c1`, the inhibition was found to be 1.89%.
On the same count and under the same terms, then `O=C1Nc2ccccc2/C1=C1\CCc2cc(O)ccc21`, with 1.96%; and `CCS(=O)(=O)c1ccc(OC)c(Nc2ncc(-c3cccc(F)c3)o2)c1`, with 5.29%; and `COc1cccc(Nc2nccc(-c3cnn4ncccc34)n2)c1`, with 1.02%.
The same measure, in the same setting: then `Nc1ncnc2occ(-c3ccc(NC(=O)Nc4cc(C(F)(F)F)ccc4F)cc3)c12`, with 5.58% and -0.86%; and `O=C(Nc1n[nH]c2nnc(-c3cccnc3)cc12)C1CC1`, with -1.47%; and `O=C(O[C@H]1CN[C@H](C#Cc2cc3ncnc(Nc4ccc5c(cnn5Cc5ccccc5)c4)c3s2)C1)N1CCOCC1`, with -1.78%.
On the same count and under the same terms, in the case of `COc1cc(N2CCN(C(C)C)CC2)ccc1Nc1nc(Nc2cccc3ncccc23)c2cc[nH]c2n1` it was 0.1%; in that of `CS(=O)(=O)CCNCc1ccoc1-c1ccc2ncnc(Nc3ccc(OCc4ccccc4)cc3)c2c1`, -0.3%; in that of `CCN1CCC(C(=O)Nc2n[nH]c3nnc(-c4cccc(F)c4F)cc23)CC1`, -1.22%.
For the compound `COc1ccc(-c2nn3ncccc3c2-c2ccnc(Nc3ccc(F)c(F)c3)n2)cc1`, the inhibition came to 3.92%.
As to `CCS(=O)(=O)c1ccc(OC)c(Nc2ncc(-c3cccc(C(C)=O)c3)o2)c1`, the inhibition was 2.8%.
Same read-out and setting: in the case of `c1cnn2ncc(-c3ccnc(NCCCN4CCOCC4)n3)c2c1` it was 6.61%; in that of `CN(C)CCNC(=O)Nc1ccc(N(C)c2ccnc(Nc3ccc(CS(C)(=O)=O)cc3)n2)cc1`, 3.26%.
On the same count and under the same terms, then `CCn1c(-c2nonc2N)nc2cncc(C(=O)NCCNC)c21`, with 55.2%; and `COc1cc(N2CCN(C(C)C)CC2)ccc1Nc1nc(Nc2cccc(F)c2C(=O)O)c2cc[nH]c2n1`, with 2.89%; and `COC(=O)Nc1nc2cc(Oc3ccc(NC(=O)Nc4ccccc4)cc3)ccc2[nH]1`, with 2.4%.
On to `NC(=O)c1ccc2c(-c3ccnc(NCCCO)n3)c(-c3ccc(F)cc3)nn2c1`, for which the inhibition is 11.4%.
Consider `CS(=O)(=O)Nc1ccc(-c2ccc3c(NC(=O)C4CC4)n[nH]c3c2)cc1`, for which the inhibition stood at 3.35%.
The same measure, in the same setting: in the case of `COC(=O)Nc1nc2ccc(Oc3ccc(NC(=O)Nc4cc(C(F)(F)F)ccc4F)cc3)cc2s1` it was 0.52%.
On the same count and under the same terms, then `COc1ccccc1-c1cc(/C=C2\C(=O)Nc3ncc(Br)cc32)cc(Br)c1O`, with 3.42%.
Still for that read-out and setting: in the case of `Cc1nnc(-c2cccc(-c3ccc(C(=O)NCC4CC4)cc3)c2)o1` it was 4.52%.
